# Assay results taken from PubChem BioAssay AID651813 (National Center for Advancing Translational Sciences (NCATS), 2012).
# Out of some 2,100 compounds screened, about 1,100 (52%) were called active. Inconclusive results (about 27%) are left out. The call rests on the fitted dose curve; in most records, active means well fitted inhibition curve with a large enough effect; inconclusive means small, poorly fitted or top-dose-only effect; inactive means no such curve, though single readings can be large or run the other way. The set was probably picked from earlier hits. The list shows a part of the results.
# Target: DNA dC->dU-editing enzyme APOBEC-3G (Homo sapiens) (UniProt Q9HC16)
# Sequence (Q9HC16 whole entry, looked up): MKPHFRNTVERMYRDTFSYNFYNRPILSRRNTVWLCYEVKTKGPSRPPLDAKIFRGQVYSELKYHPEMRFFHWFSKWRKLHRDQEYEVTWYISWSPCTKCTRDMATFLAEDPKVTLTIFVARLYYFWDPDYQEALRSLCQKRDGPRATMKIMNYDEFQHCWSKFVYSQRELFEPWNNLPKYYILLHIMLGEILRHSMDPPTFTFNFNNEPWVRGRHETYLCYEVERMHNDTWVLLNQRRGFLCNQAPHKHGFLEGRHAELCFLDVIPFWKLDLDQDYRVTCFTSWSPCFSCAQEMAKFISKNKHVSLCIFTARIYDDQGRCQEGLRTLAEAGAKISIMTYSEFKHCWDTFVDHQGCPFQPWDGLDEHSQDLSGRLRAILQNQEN
# Assay: qHTS for inhibitors of Vif-A3G interactions: Cherry picks counterscreen;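 further: hits raise yellow fluorescence by blocking Vif-driven A3G-eYFP degradation; nearly all actives have a fitted effect of over 70% in size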;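 on max response: max response given as percent of control signal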
# Details: HeLa A3G-eYFP + Vif (tagged APOBEC3G with the HIV-1 protein that degrades it), eYFP fluorescence, 24 h
# Text: The recent discovery and characterization of host restriction factors, which provide a potent defense to invading retroviruses, has provided new targets for antiviral drug development. APOBEC3G (A3G) and APOBEC3F (A3F) are potent cytidine deaminases that block HIV-1 replication; HIV-1 expresses the Vif protein, which counteracts A3G and A3F by binding to them and inducing their proteasomal degradation. The Vif-A3G and Vif-A3F interactions provide two potential targets for development of small molecules which can interfere with the ability of Vif to degrade A3G or A3F. […] To identify inhibitors that can interfere with Vif mediated degradation of A3G and A3F, we have developed Hela cell lines that stably express A3G or A3F tagged with eYFP at the C-terminal end (A3G-eYFP or A3F-eYFP, respectively) and Vif. In the absence of an inhibitor, Vif induces degradation of A3G-eYFP and A3F-eYFP, and the cells are not fluorescent. In the presence of an inhibitor, it is expected that Vif will be unable to degrade A3G-eYFP and/or A3F-eYFP, resulting in an increase in yellow fluorescence. In this counterscreen assay, Vif A3G was screened against the cherry picks ordered from the MLSMR. NIH Chemical Genomics Center [NCGC] NIH Molecular Libraries Probe Centers Network [MLPCN] MLPCN Grant: MH093245 Assay Submitter (PI): Vinay Pathak, National Cancer Institute
# A3G-Vif cells were harvested from T225 flask and resuspended in phenol free OPTI-MEM medium with 5% FBS. Then 5 uL of 140,000 cells/mL resuspended cells was dispensed into each well of low base Aurora COC 1,536-well plates (black walled, clear bottom) using a Multidrop Combi dispenser. After overnight culture at 37 deg C with 5% CO2, a total of 23 nL of compounds at 5 selected concentrations from the NPC or positive control (2 mM stock of MG132) in DMSO was transferred to each well of the assay plate using a pintool (Kalypsys, San Diego, CA), and the plates were further incubated at 37 deg C with 5% CO2 for 24 hours. After that, the plates were measured on Acumen Explorer (TTP Lab Tech). The fluorescence was detected by 488 nm/Ex and […].
# Potency means the concentration at half of the fitted maximal effect.
SMILES,Potency,max response
CCN1/C(=C/c2cccc[n+]2C)Sc2ccc(OC)cc21,20.6 µM (active),–
O=[N+]([O-])c1ccc(C2=NN(c3ccccc3)C(c3ccco3)C2)cc1 (stereo not given),0.498 µM (active),–
CCCCN1C(=O)/C(=C/C=C2/CC(C)(C)CN2C)SC1=S,–,54.7% (inactive)
C=CCNc1nc(-c2ccccc2)c(C(=O)OCC)cc1C#N,7.04 µM (active),–
Cc1cccc(C)c1OCC(=O)N/N=C/c1ccc2c(c1)OCO2,6.27 µM (active),–
COc1cc(/C=C2\SC(=Nc3cccnc3)NC2=O)cc(OC)c1OC,–,-29.3% (inactive)
COc1ccccc1CNC(=O)c1ccc2nc3[nH]c4ccccc4c3nc2c1,–,6.47% (inactive)
CCC(=O)OCc1cnc(C)c2oc(=O)c(C(=O)Nc3ccccc3C(F)(F)F)cc12,–,-2.09% (inactive)
NNC(=O)c1oc2nc(-c3ccccc3)cc(-c3ccco3)c2c1N,18.4 µM (active),–
NNC(=O)c1cc2sccc2s1,–,2.94% (inactive)
O=C(c1[nH]c(C(F)(F)F)nc1-c1ccccc1)N1CCN(c2cccc(C(F)(F)F)n2)CC1,6.27 µM (active),–
COc1ccc(-c2n[nH]c3c2CN(C(=O)c2ccc(OC)c(OC)c2)CC3)cc1,9.94 µM (active),–
Cc1ccc(/C=N/NC(=O)c2cc(C)oc2C)cc1,9.94 µM (active),–
C=CCSc1nnc(C)c(/C=C/Nc2ccc(Cl)cc2)n1,20.6 µM (active),–
COc1ccc(S(=O)(=O)Nc2cc(Sc3ncn[nH]3)c(O)c3ccccc23)cc1,–,-11.5% (inactive)
O=c1[nH]c2cc(Br)cnc2nc1/C=C(\O)c1ccc(F)cc1,18.4 µM (active),–
O=C(c1ccccc1F)n1c2c(c3ccccc31)CCCC2,15.8 µM (active),–
Cn1ccnc1Sc1nc2ccccc2nc1NS(=O)(=O)c1ccccc1,–,-7.62% (inactive)
CC[n+]1c(/C=C/N(C)c2ccccc2)oc2ccc(F)cc21,14 µM (active),–
COc1ccc2c(c1)c1nc3ccccc3nc1n2CC(=O)OC(C)C,–,-18.3% (inactive)
Cc1nnc(NC(=O)c2sc3nc(-c4cccs4)cc(C(F)(F)F)c3c2N)s1,2.59 µM (active),–
CSc1nsc(/C=C/Nc2ccc(F)cc2)c1C#N,16.4 µM (active),–
Cc1ccc2c(c1)C=CC(C#N)N2C(=O)c1ccccc1 (stereo not given),4.98 µM (active),–

SMILES,Potency,max response
CCOC(=O)N1CCN(C(=O)c2[nH]c(C(F)(F)F)nc2-c2ccccc2)CC1,15.8 µM (active),–
O=C(O)CSc1cc(NS(=O)(=O)c2cccc([N+](=O)[O-])c2)c2ccccc2c1O,–,-17.9% (inactive)
O=C(Nc1ccc(Cl)cn1)c1cccc(S(=O)(=O)N2CCCCCC2)c1,–,1.56% (inactive)
CCSc1nccc(-c2nn(-c3ccc(C)cc3)ccc2=O)n1,3.53 µM (active),–
O=C(c1ccccn1)C1CCCN(Cc2cn[nH]c2-c2cc3ccccc3o2)C1 (stereo not given),–,0.488% (inactive)
O=C(C(=Cc1ccccc1)CN1CCCCC1)c1ccccc1,3.14 µM (active),–
Cn1c2ccccc2c2ccc3c(c21)C(=O)C=CC3=O,–,10.2% (inactive)
CCCn1nnc(NC(=S)NC(=O)c2ccccc2OC)n1,–,9.21% (inactive)
C=C1C(=O)O[C@@H]2[C@H]1[C@@H](OC(=O)/C(C)=C/C)C/C(C)=C\C(=O)/C=C(\C)[C@@H]2O,15.8 µM (active),–
N#CCSc1ccccc1NC(=O)CN1C(=O)C2CC=CCC2C1=O (stereo not given),11.2 µM (active),–
CC(C)(C)n1ncc2c(=O)n(CC(=O)NCc3ccc(F)cc3)cnc21,7.9 µM (active),–
Cc1cc(N/N=C/c2ccc([N+](=O)[O-])o2)nc2ccccc12,23.1 µM (active),–
COc1ccc(-c2ccnc(-c3ccc(O)cc3)n2)cc1,1.58 µM (active),–
COC(=O)c1sccc1NC(=S)Nc1cc(C)cc(C)c1,–,5.75% (inactive)
CCN(C)c1ccc(/C=C/c2ccnc3ccccc23)cc1,18.4 µM (active),–
COc1ccc(N=Cc2c(O)c3ccccc3n2C(C)=O)cc1,14.6 µM (active),–
CCn1nc(-c2ccccc2)c2nc3ccccc3nc21,23.1 µM (active),–
Cc1cc(/C=C2\SC(=S)N(C)C2=O)c(C)n1-c1ccccc1O,18.4 µM (active),–
COc1ccccc1-c1cc(NC=O)c2ncc(-c3ccc(S(C)(=O)=O)cc3)n2c1,17.7 µM (active),–
CCOC(=O)Nc1ccc2c3c(cccc13)-c1ccccc1-2,2.31 µM (active),–
N#CCSc1ccccc1NC(=O)COc1ccc(-c2nnco2)cc1,12.5 µM (active),–
CC(=O)c1cccc(NC(=S)N2c3ccccc3CC2C)c1 (stereo not given),–,10.2% (inactive)
Cc1cc(/C=C/c2ccnc3ccccc23)ccc1N,18.4 µM (active),–

SMILES,Potency,max response
CCN1CCc2c(sc(NC(=O)c3ccc(S(=O)(=O)N(CC)c4ccccc4)cc3)c2C(N)=O)C1,5.59 µM (active),–
Cc1c(C(=O)C(=O)N2CC=C(c3ccccc3)CC2)c2ccccc2n1C,7.04 µM (active),–
COc1ccccc1C=CC(=O)C=Cc1ccccc1OC,6.27 µM (active),–
C/C(=N\NC(=S)NCc1ccccc1)c1cccs1,–,-28.6% (inactive)
Cc1c(/C=N\NC(=O)c2cc3ccccc3o2)c2ccccc2n1C,3.96 µM (active),–
COc1cccc(NC(=O)c2oc3ccc(S(=O)(=O)N4CCC5(CC4)OCCO5)cc3c2C)c1,23.1 µM (active),–
O=C(O)c1ccc(N/N=C/C(Br)=C/c2ccccc2)cc1,–,24.8% (inactive)
Cc1ccc(-n2nc3c(SCCN4CCOCC4)nnc(C)c3c2C)cc1,–,-27.8% (inactive)
CC(C)Cn1c(N)c(C(=O)COC(=O)c2ccc([N+](=O)[O-])o2)c(=O)n(C)c1=O,–,8.96% (inactive)
COc1ccc(NC(=O)C(NC(=O)/C=C\c2ccc3c(c2)OCO3)c2ccccc2)cc1 (stereo not given),–,-17% (inactive)
CC1CCCCC1NC(=O)/C(C#N)=C/C=C/c1ccccc1[N+](=O)[O-] (stereo not given),14 µM (active),–
Cc1c(N=C2N=C(NC(=O)c3cccs3)c3ccccc32)c(=O)n(-c2ccccc2)n1C,12.5 µM (active),–
CCn1ncc(/C=N\NC(=O)c2csc3ccccc23)c1C,5.59 µM (active),–
O=C(N/N=C\C=C\c1ccc([N+](=O)[O-])o1)c1cccs1,14 µM (active),–
O=C(NC(=S)N1CCc2ccccc21)c1ccco1,–,4.59% (inactive)
COc1ccc(-c2nnc(SCC(=O)NCc3ccccc3)nc2-c2ccc(OC)c(OC)c2)cc1OC,2.59 µM (active),–
CNCC(O)Cn1c2c(c3ccccc31)CCCC2 (stereo not given),–,20.6% (inactive)
CC(C)(C)c1ccc(C(=O)C[n+]2cccc3cc(Cl)ccc32)cc1,18.4 µM (active),–
CC[n+]1ccccc1/C=C/c1ccc(N(C)C)cc1,20.6 µM (active),–
C=CCN=c1scc(-c2ccc(F)cc2)n1/N=C/c1ccccn1,–,-11.2% (inactive)
Cc1ccnc(NC(=O)Nc2ccc3c(c2)N(C)C(=O)CS3)c1,2.59 µM (active),–
Fc1ccc(-c2cnn3c(-c4cccs4)ccnc23)cc1,5.59 µM (active),–
CCOc1cc(N(CC)CC)ccc1/C=C(/C#N)c1nc2ccccc2[nH]1,–,57.6% (inactive)

SMILES,Potency,max response
CCOc1cccc(-n2nnnc2-c2ccc(OC)cc2)c1,4.98 µM (active),–
Cc1ccc(S(=O)(=O)N2CCN(C(=O)CSC(=S)N3CCCC3)CC2)c(C)c1,–,-17.2% (inactive)
N#C/C(=C/c1ccc(N2CCCCC2)o1)c1cccc(F)c1,5.17 µM (active),–
COc1cc(C(=O)Nc2nnc(Cc3ccccc3)s2)cc(OC)c1OC,12.5 µM (active),–
CCCN1CCc2c(sc(NC(=O)c3ccc(S(=O)(=O)N(C)c4ccccc4)cc3)c2C(N)=O)C1,14.6 µM (active),–
COc1cc(-c2nc3ccc(C)cn3c2NCc2ccccc2)ccc1SC1CCCCC1,–,34.4% (inactive)
CC(C)N1CCc2c(sc(NC(=O)c3cc4cc([N+](=O)[O-])ccc4s3)c2C(N)=O)C1,23.1 µM (active),–
O=c1[nH]c(CN2CCN(c3ccccc3)CC2)nc2scc(-c3ccccc3)c12,9.2 µM (active),–
COc1cccc(C(=O)Nc2ccc(N3CCCC3)cc2)c1,5.59 µM (active),–
CCN1CCN(c2c(/C=C3\SC(=S)N(Cc4ccco4)C3=O)c(C)c(C#N)c(=O)n2C)CC1,20.6 µM (active),–
CN(C)c1ccc(C=C2SC(=S)N(Cc3ccco3)C2=O)cc1,3.53 µM (active),–
CCc1ccc(NC(=O)c2sc3nc(C)c(C(=O)Nc4ccc(C)cc4C)c(-c4ccco4)c3c2N)cc1,23.1 µM (active),–
COc1ccc(OC)c(NS(=O)(=O)c2ccc(Cl)s2)c1,12.5 µM (active),–
Cc1cc(C)c(S(=O)(=O)Oc2ccccc2[N+](=O)[O-])c(C)c1,3.53 µM (active),–
CCc1ccc(N=Nc2ccc(O)c3[nH]cnc23)cc1,7.31 µM (active),–
O=S(=O)(Nc1nc2ccccc2nc1N1CCN(c2ccccn2)CC1)c1ccc(Cl)cc1,16.4 µM (active),–
COc1ccc(Nc2nc3cc(C)ccc3cc2C#N)c(OC)c1,1.58 µM (active),–
CC(=O)/C(N=Nc1cc(C)ccc1O)=C(\C)O,20.6 µM (active),–
CO/N=C\CC(=O)Nc1ccc(Oc2ccccc2)cc1,1.98 µM (active),–
COC(=O)C1C2CC3c4[nH]c5cc(OC)ccc5c4CCN3CC2CC(OC(=O)CC(C)=O)C1OC (stereo not given),20.6 µM (active),–
CC(=O)c1cc(NC(=O)c2ccc(Cl)cc2)c(=O)oc1/C=C/N(C)C,7.04 µM (active),–
